In PubChem BioAssay (NCI):
About 83,000 compounds went through this panel and 20% of them were active in at least one assay; those are over-represented in the sample as a whole.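 In brief: 96-well plates, 48 h treatment, single concentration, percent growth endpoint.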 A number with no mark means an inactive call. Activity calls are given as the source filed them. How the source made its calls: active means growth percent below 10; inactive means the rest.

These compounds were tested on MDA-MB-468 breast (assay: NCI-60 one-dose screen, 48 h (100 = growth as untreated, 0 = no growth, -100 = all killed)). Settings: 10 µM unless noted.

Compared with `C=C1C(=O)O[C@H]2[C@H]1CC/C(COC(=O)/C=C\C(=O)NCc1ccc(Cn3c(=O)sn(CCCCC)c3=O)cc1)=C\CC[C@@]1(C)O[C@@H]21`, `CCCCCCCCC(C)OC(=O)c1nn(C(C)=O)c2ccccc12` (stereo not given) is higher in growth: 47% for the first, 96.8% for the second.

Going from `Cc1cc(C)n(C(=O)c2sc(=S)n(-c3ccccc3)c2N=Nc2c(N)n[nH]c2N)n1` to `CC1CCc2c(sc3nc(SCC(=O)N/N=C/c4ccc(Cl)cc4)n(-c4ccccc4)c(=O)c23)C1` (stereo not given), the growth falls from 112% to 85.6%.

First: CCNC(=O)N1CCc2cc(OC)c(OCCc3ccc(OC)cc3)cc2C1c1ccc(OC)cc1C (stereo not given)
Second: COc1ccc2cc(-c3nc4ccc(C)cn4c3NCc3ccco3)c(=O)[nH]c2c1
The growth of the first is lower: 12.6% for the first, 67.1% for the second.

Going from `COc1ccc2c(c1)c(-c1nn3cc(-c4cccs4)nc3s1)cn2C` to `COc1ccc(C2=Nn3c(nnc3-n3nc(C)cc3C)SC2)cc1`, the growth falls from 71.5% to 22.2%.

First: CCC(C)(c1cc(C(C)(C)C)c(O)c(C(C)(C)C)c1)c1cc(C(C)(C)C)c(O)c(C(C)(C)C)c1
Second: COc1cc(C)ccc1Oc1nc(Nc2ccc(N3CCOCC3)cc2)ncc1N=Cc1cc(C(F)(F)F)cc(C(F)(F)F)c1
The growth of the first is higher: 112% for the first, 71% for the second.

Compared with `COc1ccc(/C=C/C(=O)c2ccc(Nc3nc(NCCO)nc(Nc4ccc(Cl)cc4)n3)cc2)cc1`, `COc1cc(-c2nn(-c3cccc(NC(=O)CCNc4ccc(N5CCOCC5)cc4)c3)cc2-c2ccncc2)ccc1Cl` is lower in growth: 73% for the first, 30.7% for the second.

Compared with `CC(=O)C(CO)C(=O)Nc1ccccc1` (stereo not given), `O=C(O)CC1Sc2ccccc2NC1=O` (stereo not given) is higher in growth: 104% for the first, 163% for the second.

Going from `Nc1ccccc1-c1cc2c(c3c1[nH]c1ccccc13)CCCCC2` to `O=C1CCCCC1(c1ccccc1)c1ccccc1`, the growth rises from 98.2% to 98.4%.

First: COc1ccc(-c2c(C#N)cnc(N)c2-c2nc3cc(C)c(C)cc3[nH]2)cc1
Second: NCCNc1ccc2cc(-c3nc4ccccc4[nH]3)c(=O)oc2c1
The growth of the first is lower: 57.9% for the first, 94.9% for the second.

Compared with `NC(=NCCCOc1ccc(F)cc1)Nc1ccc(Cl)cc1`, `Cc1nc(Nc2ccc(S(=O)(=O)Nc3cc(C)on3)cc2)c2ccccc2n1` is higher in growth: 12.5% for the first, 104% for the second.

Compared with `CC[C@]1(O)CC2CN(CCc3c([nH]c4ccccc34)[C@@](C(=O)OC)(c3cc4c(cc3OC)N(C)[C@H]3[C@@](O)(C(=O)OC)[C@H](OC(C)=O)[C@]5(CC)C=CCN6CC[C@]43[C@@H]65)C2)C1` (stereo not given in full), `O=C(CCCNC(=O)c1nc(-c2ccccc2)n(-c2ccccc2)n1)NO` is higher in growth: 16.1% for the first, 98.8% for the second.

Going from `C=CC(COC(c1ccccc1)(c1ccccc1)c1ccccc1)N(CC)CC` (stereo not given) to `N#CC1=C(N)Oc2c(ccc3ccccc23)C1c1ccccc1` (stereo not given), the growth rises from 14.5% to 23.1%.

Compared with `O=C1C(Cl)=C(NCc2ccco2)C(=O)c2ccccc21`, `Cc1cc(O)c(C2=NN(c3ccc(S(N)(=O)=O)cc3)C(c3ccccc3Cl)C2)cc1Cl` (stereo not given) is higher in growth: 25% for the first, 28.9% for the second.

Compared with `Clc1ccc2c(c1)N(C1CCCN(Cc3ccccc3)C1)c1ccccc1S2` (stereo not given), `N#Cc1c(-c2ccc(F)cc2)cc(-c2c[nH]c3ccccc23)nc1-c1c[nH]c2ccccc12` is higher in growth: 29.5% for the first, 99.3% for the second.

Compared with `CCCc1[nH]c(-c2cc(N)ccc2Cl)c2c1C(=O)CCCC2`, `Nc1nc2c3ccncc3cc(-c3cccc(Cl)c3)c2c2cnccc12` is lower in growth: 93.7% for the first, 36.6% for the second.

`COc1ccc(NS(=O)(=O)c2ccc(C)cc2)c([N+](=O)[O-])c1` showed a growth of 86.6%.

For `COc1ccc(-c2nc(/C=N/Nc3cc(C)nc4ccc(Br)cc34)c(C)o2)cc1`, the growth was -78.9% (active).
`CS(=O)(=O)Nc1cccc(-c2cc(-c3ccccc3Cl)c(C#N)c(N)n2)c1` was tested, and the growth was -9.46% (active).
`CN1CCN(CCCOc2ccc3ncnc(Nc4ccc(Oc5cccc(F)c5)c(Cl)c4)c3c2)CC1` was tested, and the growth was -66% (active).
With `CCCCCCc1cc2cc(-c3nc4ccccc4[nH]3)c(=Nc3ccccc3C)oc2cc1O` the growth was -5.99% (active).
For `C#COc1cccc(Nc2ncnc3ncc(NC(=O)CCl)cc23)c1`, the growth was 4.95% [6.25 µM] (active).
With `COc1ccc(-c2cc(/C=C/C(=O)c3cc(OC)c(OC)c(OC)c3)[nH]n2)cc1OC` the growth was -63.8% (active).
In the case of `O=C(CCCCCCCCC(=O)N/N=C\c1ccccc1O)N/N=C\c1ccccc1O`, the growth is reported as -28.4% (active).
In the case of `C=C1C(=O)O[C@H]2[C@H]1CC/C(COC(=O)CCC(=O)OC/C1=C/CC[C@@]3(C)O[C@H]3[C@H]3OC(=O)C(=C)[C@@H]3CC1)=C\CC[C@@]1(C)O[C@@H]21`, the growth is reported as -39% (active).
For `O=C(Nc1cccc(Cl)c1)Nc1cccc(Cn2c(=O)[nH]c3ccc(Oc4ncccn4)cc3c2=O)c1`, the growth was -0.625% (active).
